# Experimental data from PubChem BioAssay AID720709 (National Center for Advancing Translational Sciences (NCATS), 2013).
# Among all 360,000 compounds or so, about 520 (0.14%) were called active. Entries that show only a call come without a potency. Inconclusive results (about 3%) are left out. Calls come from the whole dose curve; as a rule, active = well fitted inhibition curve with a large enough effect; inconclusive = small, poorly fitted or top-dose-only effect; inactive = no such curve, though single readings can be large or run the other way. This excerpt belongs to a sample that is enriched for actives.
# Biological target: Rap guanine nucleotide exchange factor 3 (Homo sapiens) (UniProt O95398)
# Sequence (O95398 whole entry, looked up): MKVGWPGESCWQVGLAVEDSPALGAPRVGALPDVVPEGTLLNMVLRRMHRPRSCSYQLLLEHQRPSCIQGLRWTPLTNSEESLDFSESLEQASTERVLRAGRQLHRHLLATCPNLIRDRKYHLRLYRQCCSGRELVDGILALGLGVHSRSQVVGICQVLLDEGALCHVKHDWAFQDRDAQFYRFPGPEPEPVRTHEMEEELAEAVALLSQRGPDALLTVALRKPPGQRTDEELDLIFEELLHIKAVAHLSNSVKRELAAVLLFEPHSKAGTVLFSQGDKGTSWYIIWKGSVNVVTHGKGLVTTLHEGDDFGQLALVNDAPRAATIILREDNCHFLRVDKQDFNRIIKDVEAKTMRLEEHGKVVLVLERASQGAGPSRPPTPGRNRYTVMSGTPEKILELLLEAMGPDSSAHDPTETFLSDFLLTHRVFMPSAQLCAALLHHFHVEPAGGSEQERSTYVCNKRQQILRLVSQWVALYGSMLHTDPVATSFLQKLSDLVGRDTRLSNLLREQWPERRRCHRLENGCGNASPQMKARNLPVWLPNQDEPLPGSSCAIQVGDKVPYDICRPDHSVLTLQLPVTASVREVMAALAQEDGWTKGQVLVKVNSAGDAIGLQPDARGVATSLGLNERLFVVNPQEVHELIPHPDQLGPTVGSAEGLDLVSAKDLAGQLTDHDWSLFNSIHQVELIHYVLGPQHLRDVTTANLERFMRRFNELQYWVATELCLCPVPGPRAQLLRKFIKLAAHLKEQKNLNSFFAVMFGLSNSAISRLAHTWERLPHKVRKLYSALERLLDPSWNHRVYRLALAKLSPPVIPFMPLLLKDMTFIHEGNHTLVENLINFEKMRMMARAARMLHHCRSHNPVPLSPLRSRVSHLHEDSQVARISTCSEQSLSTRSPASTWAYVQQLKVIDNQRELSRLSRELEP
# Assay: qHTS for Antagonist of cAMP-regulated guanine nucleotide exchange factor 3 (EPAC1): primary screen; note: nearly all actives have a fitted effect of over 50% in size
# Conditions: EPAC1 GEF assay, Rap1b-BODIPY-GDP exchange fluorescence; series mostly up to 115 µM
# From the text: In multi-cellular eukaryotic organisms, the effects of cAMP are transduced by two ubiquitously-expressed intracellular cAMP receptors, the classic protein kinase A/cAMP-dependent protein kinase (PKA/cAPK) and the more recently discovered exchange protein directly activated by cAMP/cAMP-regulated guanine nucleotide exchange factor (EPAC/cAMP-GEF). Both PKA and EPAC are ubiquitously expressed in all tissues, and an increase in intracellular cAMP levels will lead to the activation of both PKA and EPAC. Therefore, careful dissections of the individual role and relative contribution of EPAC and PKA within the overall cAMP signaling in various model systems are critical for further elucidating the mechanism of cAMP signaling. To date no EPAC-specific antagonists and agonist, as well as isoform-specific agonists have been reported, and developing EPAC-specific pharmacological probes to determine the physiological functions that EPAC play in the overall cAMP-mediated signaling remains a major challenge within the research field. Furthermore, identified regulators of EPAC may lead to new mechanism-based therapeutic strategies specifically targeting the EPAC / cAMP-signaling components as EPAC has been implicated to play important roles in major human pathological conditions such as diabetes, heart disease, and cancer. This qHTS will be used to screen the Molecular Libraries Small Molecule Repository (MLSMR) as a concentration-titration series using the NCGC unique quantitative screening (qHTS) platform to find inhibitors for EPAC1. In addition, this assay will also be used as a counterscreen for the EPAC2 qHTS. This fluorescent based assay is developed and validated for EPAC1 that measures exchange using EPAC effector Rap1 complex with BODIPY-GDP, a GDP analog with a tethered fluorophores. Inhibitors are identified by monitoring the change in fluorescence signal as the exchanged free BODIPY-GDP has a reduced fluorescence compared to Rap1-bound BODIPY-GDP. Decrease in signal (inhibition) is the desired outcome for the EPAC1 antagonist while no activity in this assay is desired for the EPAC2 antagonist counterscreen. de Rooij, J., Zwartkruis, F. J., Verheijen, M. H., Cool, R. H., Nijman, S. M., Wittinghofer, A., and Bos, J.L. (1998) Nature 396, 474-477 [2] Kawasaki, H., Springett, G. M., Mochizuki, N., Toki, S., Nakaya, M., Matsuda, M., Housman, D. E., and Graybiel, A. M. (1998) Science 282, 2275-2279 NIH Chemical Genomics Center [NCGC] NIH Molecular Libraries Probe Centers Network [MLPCN] MLPCN Grant: NS066510 Assay Submitter (PI): Xiaodong Cheng, The University of Texas, Medical Branch
# Briefly, three uL of reagents (100 nM EPAC1, 250 nM RAP1B-BODIPY-GDP, 50 uM GDP) were dispensed into a 1536-well Greiner black solid-bottom medium binding assay plate. Controls and test compounds (23 nL) were transferred to the plate via a Kalypsys pin tool equipped with a 1536-pin array. The plates were centrifuged at 1,000 rpm for 15 seconds followed by 5 minute incubation at room temperature. The assay plates were read at 5 minute intervals for 30 minutes in the ViewLux plate reader using 480nm excitation and 540nm emission filters. The results were normalized to the […] positive control ATA and DMSO.
# Potency is the fitted concentration of half-maximal effect.
row,Compound,Potency
1,CCOC(=O)c1ccc(-c2ccc3ncnc(N(C)Cc4sccc4C)c3c2)o1,inactive
2,CC1(C)OC(=O)C2=C(C[C@@H](C3CCCCC3)O[C@@H]2c2ccc(Cl)cc2)O1,inactive
3,CCCCCNC(=O)C1C(=O)Nc2ccccc2C(=O)N1C(C)(C)C (centres undefined),inactive
4,O=c1[nH]c(SCc2cccc(F)c2)nc2ccccc12,inactive
5,CCCCNC(=O)C[C@@H]1C[C@@]2(C(=O)OCC)CCC=C2N(Cc2ccco2)C1=O,inactive
6,CO[C@@H]1CN(C)C(=O)c2cc(NC(=O)Nc3cc(F)ccc3F)ccc2OC[C@H](C)N(C(=O)c2ccccn2)C[C@@H]1C,inactive
7,O=C(NCc1ccc(F)cc1F)[C@@H]1CCCN1C(=O)[C@@H]1CCCN1C(=O)c1cccc(Cl)c1,inactive
8,C#CCOCCOCCOCCNc1nc(N2CCN(C(=O)CCCCCCCCCCNC(=O)[C@H]([C@@H](C)CC)n3cc(CCCCN=C(N)N)nn3)CC2)nc(N2CCN(C(=O)CCCCCCCCCCNC(=O)[C@H](CO)n3cc(CCCSC)nn3)CC2)n1,44.7 µM (active)
9,CCCCC(O)C1=C[N+](=O)CC=C1 (centres undefined),inactive
10,CCOC(=O)[C@]12CCC=C1N(Cc1ccccc1)C(=O)[C@H](CC(=O)N1CCCC1)C2,inactive
11,Cc1cccc(C)c1NC(=O)C(c1cccc2ccccc12)n1c(=O)c(-c2ccco2)nc2ccccc21 (centres undefined),inactive
12,COCCNC(=O)C1C(=O)Nc2ccccc2C(=O)N1c1ccc2c(c1)OCCO2 (centres undefined),inactive
13,CCCCCn1nnnc1C1c2ccccc2C(=O)N1Cc1ccco1 (centres undefined),inactive
14,COc1ccc(C2=NN(C(=O)c3ccccc3C(=O)O)C(c3ccccc3O)C2)cc1 (centres undefined),inactive
15,CCCCCCN1CCN(C2CN(Cc3cn(Cc4ccc(F)cc4)nn3)S(=O)(=O)C2)CC1 (centres undefined),inactive
16,COc1ccc2c(C)c(CCC(=O)NC3CC3)c(=O)oc2c1C,inactive
17,C[N+](C)(C)CCNC(=O)c1c[nH]c2ccccc12,inactive
18,COC(=O)C1(C(=O)OC)C[C@H](c2ccccc2)N(Cc2ccccc2OC)[C@@H]1c1ccccc1,inactive
19,CCOC(=O)c1c(C)[nH]c(C(=O)OCC(=O)N2CCCC2=O)c1C,inactive
20,CCOC(=O)[C@]12CCC=C1N(Cc1ccco1)C(=O)[C@H](CC(=O)N1CCSCC1)C2,inactive
21,CCC(C)CN1C(=O)CSCC1(C)C(=O)NCc1ccccc1 (centres undefined),inactive
22,CC(C)NC(=O)N1Cc2cc(C(=O)NCC(F)(F)F)nc(-c3cccc(-c4cc5ccccc5o4)c3)c2[C@@H]1CCO,inactive
23,O=C(NCc1ccccc1)C1c2ccccc2OCC(=O)N1CCCN1CCOCC1 (centres undefined),inactive

row,Compound,Potency
1,CN(Cc1cn(Cc2ccc(C(F)(F)F)cc2)nn1)C1CN(Cc2cn(Cc3ccc(C(F)(F)F)cc3)nn2)S(=O)(=O)C1 (centres undefined),inactive
2,CCN(CC)CCN(C)C(c1ccnc2ccccc12)c1nnnn1-c1ccc2c(c1)OCCO2 (centres undefined),inactive
3,CC1(C(=O)Nc2ccc3c(c2)OCCO3)CSCC(=O)N1CCOc1ccccc1 (centres undefined),inactive
4,C#CCOCCOCCOCCNc1nc(N2CCN(C(=O)[C@H](CO)n3cc([C@@H](N)C(C)C)nn3)CC2)nc(N2CCN(C(=O)[C@H](CCC(=O)O)n3cc([C@@H](N)[C@H](C)CC)nn3)CC2)n1,inactive
5,COC(=O)[C@]12CCCCC=C1N(Cc1cccc3ccccc13)C(=O)[C@H](CC(=O)N1CCOCC1)C2,inactive
6,CC(C)OC(=O)CC(=O)CC(O)c1cccc([N+](=O)[O-])c1 (centres undefined),inactive
7,Cc1[nH]c2ccccc2c1C(=O)c1cc([C@H](NC(=O)OC(C)(C)C)C(C)C)sc1N,inactive
8,O=C(Nc1ccc2c(c1)OCCO2)C1c2ccccc2OCC(=O)N1Cc1ccccn1 (centres undefined),inactive
9,COc1cccc(-c2nc3nc(C)cc(C)n3c2NC2CCCCC2)c1,inactive
10,CN(C)C1CN(Cc2cn(Cc3ccccc3)nn2)S(=O)(=O)C1 (centres undefined),inactive
11,Cc1ccc(S(=O)(=O)N[C@H]2CCC[C@@H]2O)cc1,inactive
12,C#CCOCCOCCOCCNc1nc(N2CCN(C(=O)C([C@@H](C)O)n3cc([C@@H](N)CCCCN)nn3)CC2)nc(N2CCN(C(=O)[C@H](CCCCN)n3cc(CN)nn3)CC2)n1 (some centres undefined),inactive
13,COc1ccc(C(c2nnnn2C2CCCC2)N2CCN(C/C=C/c3ccccc3)CC2)cc1 (centres undefined),inactive
14,CC(=O)CSc1nc(CCc2ccccc2)c(C#N)c(=O)[nH]1,inactive
15,CCc1c(-c2ccc(F)cc2)ncn1Cc1cccc(-c2ccccc2)c1,inactive
16,CCCCCNC(=O)C(c1ccc(OC)cc1)n1c(=O)c(-c2ccccc2)nc2ccccc21 (centres undefined),inactive
17,N#Cc1ccc(-c2nc3c(Cl)cc(C(F)(F)F)cn3c2Cc2ccccc2C(F)(F)F)cc1,inactive
18,COC(=O)c1ccc2c(c1)S(=O)(=O)NC2C (centres undefined),inactive
19,COc1ccc(C2=NN(c3nc4ccccc4s3)C(=O)C2)cc1,79.4 µM (active)
20,O=S1(=O)CC(N2CCN(CCO)CC2)CN1Cc1cn(Cc2cccc(Cl)c2)nn1 (centres undefined),inactive
21,O=c1ccc2c(-c3ccccc3S(=O)(=O)O)c3ccc(O)c(O)c3oc-2c1O,56.2 µM (active)
22,CCCCCCN1CCN(C2CN(Cc3cn(CCCCCC)nn3)S(=O)(=O)C2)CC1 (centres undefined),inactive
23,Cc1c(CC(=O)N2CCN(C(=O)C3COc4ccccc4O3)CC2)c(=O)oc2c(O)c(O)ccc12 (centres undefined),100 µM (active)

row,Compound,Potency
1,COC(=O)[C@]12CCCCC=C1N(Cc1ccc3c(c1)OCO3)C(=O)[C@H](CC(=O)N1CCOCC1)C2,inactive
2,Cc1ccc(-c2c(N)nc3ncccn23)cc1,inactive
3,COc1cccc(/C=C(/CC(=O)Nc2ccc(N3CCOCC3)cc2)c2nc3ccccc3s2)c1,inactive
4,C=C1C(=O)OC2C1CCC(C)=CCCC1(C)OC21 (centres undefined),inactive
5,C=C1C(=O)[C@]23C[C@H]1CCC2[C@@]1(C)C(C[C@@H]3O)[C@](C)(C(=O)O)CC[C@@H]1O (some centres undefined),inactive
6,CC(C)(C)C1CCC(=O)N2CCC[C@]2(c2ccccc2)C1 (some centres undefined),inactive
7,CCC(C(=O)NC(C)(C)C)n1c(-c2ccccc2)nc2ccccc21 (centres undefined),inactive
8,CCc1oc(-c2ccc(OC)cc2)c(C(=O)OCCCCCO)c1C(C)OCCO (centres undefined),inactive
9,O=c1[nH][nH]c2c1[C@H](c1ccc(Cl)cc1)O[C@H](CCc1ccccc1)C2,inactive
10,O=C(C[C@H]1CC[C@H]2[C@@H](COC[C@H](O)CN2C(=O)c2ccccn2)O1)N1CCN(c2ccccc2)CC1,inactive
11,CCCNC(=O)c1cc2c(c(-c3cccc(-c4ccc(C#N)cc4)c3)n1)[C@@H](CCO)N(C(=O)CC)C2,inactive
12,CCOC(=O)c1cc2cc(OC)ccc2n1C1CCN(C)CC1,inactive
13,COc1ccc(C(=O)C(OP(=O)(OC)OC)c2ccccc2OC)cc1 (centres undefined),inactive
14,CCC(CC)C(C(=O)NC1CCCC1)N1CCN(c2cc(C)nc3ccccc23)CC1 (centres undefined),inactive
15,O=C1NC[C@H](CCCCN2C[C@H](Cc3ccc(O)cc3)N(CCc3ccccc3)C(=O)C2=O)N(CCc2ccccc2)C1=O,inactive
16,CCCCOCCCNC(=O)C[C@@H]1C[C@@]2(C(=O)OC)CCCCC=C2N(CCC2=CCCCC2)C1=O,inactive
17,COC(=O)[C@@]1(Sc2ccc(C)cc2)CC(=O)N(c2cccc(SC)c2)[C@@H]1c1ccccc1,inactive
18,CCCCCc1c(-c2ccc(OC)c(OC)c2)ncn1CCc1ccccc1OC,inactive
19,COc1ccc(CC(N)c2csc(NC(=O)Nc3ccc(C(C)C)cc3)n2)cc1 (centres undefined),inactive
20,CCOc1ccc(Br)cc1S(=O)(=O)Nc1ccc(S(=O)(=O)Nc2cc(C)on2)cc1,39.8 µM (active)
21,Cc1cc(Br)cn2c(Cc3ccccc3C(F)(F)F)c(-c3ccc(Cl)cc3)nc12,inactive
22,COC(=O)[C@@]12C[C@@H](CC(=O)NCc3cccc(C(F)(F)F)c3)C(=O)N(Cc3ccco3)C1=CCC(C)(C)C2,inactive
23,CC1(C(=O)NCc2ccccc2)CSCC(=O)N1CCCN1CCOCC1 (centres undefined),inactive

row,Compound,Potency
1,Cc1ccc(S(=O)(=O)NCCC(=O)NNC(=O)C2COc3ccccc3O2)cc1 (centres undefined),inactive
2,O=C1Nc2ccccc2-n2nnnc2C1N1CCN(c2cccc(C(F)(F)F)n2)CC1 (centres undefined),inactive
3,CC(C)C[C@@H]1COc2cc(N3CCC[C@@H]3CO)ccc2S(=O)(=O)N1,inactive
4,COC(=O)C1(C(=O)OC)C/C=C\CN(S(=O)(=O)c2ccccc2[N+](=O)[O-])CCC1,inactive
5,CCOC(=O)[C@]12CCCC=C1N(Cc1ccc(Cl)cc1Cl)C(=O)[C@H](CC(=O)N1CCCCC1)C2,inactive
6,CCOC(=O)C1C(C)C(C(C)(C)C)N(S(=O)(=O)c2ccc(C)cc2)C1c1ccccc1 (centres undefined),inactive
7,CCCCC[C@H](C)N1C[C@@H](COCc2ccccc2)Oc2cc(N3CCC[C@@H]3CO)ccc2S1(=O)=O,inactive
8,CC1(C)OC(=O)C2=C(C[C@@H](C3CCCC3)O[C@@H]2c2ccc(Cl)cc2)O1,inactive
9,CCCCCc1c(Cc2ccccc2)ncn1CCc1ccccc1OC,inactive
10,COC(=O)[C@]12CCCCC=C1N(Cc1ccccc1)C(=O)[C@H](CC(=O)NCc1ccc(C)o1)C2,inactive
11,Cc1ccc(S(=O)(=O)N2CC3C(=O)C[C@@H](c4ccccc4Cl)N(S(=O)(=O)c4ccc(C)cc4)C3CC2c2ccccc2)cc1 (some centres undefined),inactive
12,CC(C)C[C@H]1CNC(=O)C(=O)N1C[C@H]1CCCN1C[C@H](Cc1ccc(O)cc1)N1C[C@H](CC(C)C)N(CC2CCCCCC2)C(=O)C1=O,inactive
13,CCOC(=O)[C@]12CCCC=C1N(CCC1=CCCCC1)C(=O)[C@H](CC(=O)N1CCN(C(=O)c3ccco3)CC1)C2,inactive
14,CCCNC(=O)C[C@@H]1CC[C@@H]2[C@H](COC[C@H](O)CN2C(=O)c2cc(Cl)cc(Cl)c2)O1,inactive
15,C#CCNC(=O)C[C@@H]1C[C@@]2(C(=O)OCC)CCCC=C2N(Cc2ccco2)C1=O,inactive
16,Cc1cc2nc(-c3ccc(F)cc3)c(Cc3ccsc3)n2c(C)c1Br,inactive
17,O=C(Nc1ccc(S(=O)(=O)Nc2nccs2)cc1)c1cc(-c2ccncc2)nc2ccccc12,79.4 µM (active)
18,COC(=O)[C@]12CCCCC=C1N(Cc1ccc3c(c1)OCO3)C(=O)[C@H](CC(=O)NCc1cccs1)C2,inactive
19,COc1ccc(C(C#N)=C2C=CC(=NO)c3ccccc32)cc1,inactive
20,OCCC#Cc1ccc(N2C(c3ccsc3)=Cc3ccc(F)cc3C2c2c[nH]c3ccccc23)cc1 (centres undefined),inactive
